This passage reports binding signal results from PMC7819943, “Rice protein-binding microarrays: a tool to detect cis-acting elements near promoter regions in rice”.

The full ranking holds about 35,000 sequences; the median of “fluorescence intensity (a.u.)” is about 10,000, and the highest 2% start at about 52,000. Only a selection was taken, and the highest values are over-represented in it overall.

This assay concerns the target T1, OsWOX13 (Oryza sativa, UniProt Q5QMM3 1-267).
T1 sequence: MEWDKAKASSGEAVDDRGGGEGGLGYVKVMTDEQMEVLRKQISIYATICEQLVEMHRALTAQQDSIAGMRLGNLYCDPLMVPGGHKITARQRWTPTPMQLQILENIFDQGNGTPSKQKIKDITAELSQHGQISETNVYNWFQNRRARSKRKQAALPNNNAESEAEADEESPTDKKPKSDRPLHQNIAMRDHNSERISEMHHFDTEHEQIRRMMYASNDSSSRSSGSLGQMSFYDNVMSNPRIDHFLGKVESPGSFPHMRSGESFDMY
The experiment in a line: protein-binding microarray (RPBM); PBS, 2% BSA, 51.3 ng/ul salmon testes DNA, 50 uM zinc acetate, 200 nM TF, 25 C, 1 h; high values mean tight binding. Conditions: protein: recombinant; tags: N-terminal polyhistidine and DsRed monomer fusion (pET32a); label: CyDye5-dUTP incorporated in the synthesized complementary strand; 3' TTTTT single-stranded linker to array surface; dsDNA, one strand shown. An outline of the steps: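 Transcription factors were each fused at the N-terminus to a polyhistidine tag plus DsRed and expressed in E. coli BL21-CodonPlus before Ni–NTA purification. Binding to a double-stranded custom Agilent array was carried out with 200 nM protein at 25 °C for 1 h in PBS, 2% BSA, salmon testes DNA and 50 µM zinc acetate. The binding signal is per-feature fluorescence intensity, in arbitrary units, on an Axon 4000B scanner.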
For “TTTATATTATTTGTCAATCTTATTGTCAACTTATTAATCACGGAGTCACCTAGTGCAG”, the binding signal was 5140 fluorescence intensity (a.u.).
For “CAGTTTTGGTTAATTAAGTAAATAATTGTCCTCAGAAAGTCGGAGTCACCTAGTGCAG” the value was 15100 fluorescence intensity (a.u.).
“ATAAATAACTTTGATATAAATTGTTTGAATAAAACTAATGCGGAGTCACCTAGTGCAG”: the binding signal is 14300 fluorescence intensity (a.u.).
With “AGAGACAGCGAATCAATTAGCCAATGCTAATAATTTATAACGGAGTCACCTAGTGCAG”, the binding signal was 8160 fluorescence intensity (a.u.).
As for “TGGAAGTCAAGTCACTAATTGGAAGAAGATGGTGATAATGCGGAGTCACCTAGTGCAG”, the binding signal is 16600 fluorescence intensity (a.u.).
Consider “GCCTTAACTTTGTGATCATATCTTCATCTTCATTAGGCCTCGGAGTCACCTAGTGCAG”, for which the binding signal is 4300 fluorescence intensity (a.u.).
As to “ATGATTGCTTAAGAATAATTGGTGACTTGCTACGAATGTGCGGAGTCACCTAGTGCAG”, the binding signal was 51300 fluorescence intensity (a.u.).
On to “TCACATTCTTGCATGATTGAACACTCCCTTTCATCCCTCACGGAGTCACCTAGTGCAG”, for which the binding signal is 18900 fluorescence intensity (a.u.).
“CTAATGACGAGATTAATTAGGCTTAATAAATTCGTCTCGCCGGAGTCACCTAGTGCAG”: the binding signal is 54800 fluorescence intensity (a.u.).
Consider “AAAGTTTGGATTTTGATTGAAATTGAAGATGATGTGACTGCGGAGTCACCTAGTGCAG”, for which the binding signal is 26700 fluorescence intensity (a.u.).
For “TAGATGATTGCACTAGATTTTGCTTTGTGTACTTATTGAACGGAGTCACCTAGTGCAG” the value was 32900 fluorescence intensity (a.u.); for “CCTAATTGCGTCATGATTTGACAATGTAGTGCTACAGTAACGGAGTCACCTAGTGCAG”, 50800 fluorescence intensity (a.u.); for “TAATAACTTATACTGATATTGATTACTCCCTCCATCCCTACGGAGTCACCTAGTGCAG”, 11800 fluorescence intensity (a.u.).
With “GATTAATGATTAATTAATAATATGTTAATGAGTTTTATCCCGGAGTCACCTAGTGCAG”, the binding signal is 52500 fluorescence intensity (a.u.).
In the case of “TAAGTTTTAATTGAAATTTTGTTCACAAATACTCCAAATCCGGAGTCACCTAGTGCAG”, the binding signal is 11900 fluorescence intensity (a.u.).
Regarding “TATAATTACATTGTAACTGTATTGTAAATACATTTTAATTCGGAGTCACCTAGTGCAG”, the binding signal was 5830 fluorescence intensity (a.u.).
On to “CTCAGATTTGATCAGTGGTAATTTCTCATGTAATCTCATTCGGAGTCACCTAGTGCAG”, for which the binding signal is 10500 fluorescence intensity (a.u.).
The figure for “GACTAACACCCTAGACTGATTAATCAAAGCATTGTGCATGCGGAGTCACCTAGTGCAG” is 16800 fluorescence intensity (a.u.); for “GTATAATTGACAGATGAATTTCACGCAAGAGTATATTGAGCGGAGTCACCTAGTGCAG” it is 55900 fluorescence intensity (a.u.).
For “AATCTCCTAATTATGTATTGCCCAAATCCATTTATTTTCCCGGAGTCACCTAGTGCAG”, the binding signal is 7170 fluorescence intensity (a.u.).
As for “AGTTAATTAATTAATTAGCTACGTACTCTTGTGCCTCTGTCGGAGTCACCTAGTGCAG”, the binding signal is 54900 fluorescence intensity (a.u.).
For “TTTTGTAACTGATCGTTATTAGATCGGATTTGTTCATTGTCGGAGTCACCTAGTGCAG”, the binding signal was 3360 fluorescence intensity (a.u.).
In the case of “TTATTACAATTTAATTATATTTTAATTATTCTAAAAGCTTCGGAGTCACCTAGTGCAG”, the binding signal is 20200 fluorescence intensity (a.u.).
With “TCTACTAATTTAAAGTTGCAGTGTTCCTCCTCCCTCCTACCGGAGTCACCTAGTGCAG”, the binding signal was 10700 fluorescence intensity (a.u.).
Consider “TGCTGTAATTACTTTTCTGTAATTTGGATTAATCCTTCGCCGGAGTCACCTAGTGCAG”, for which the binding signal is 40800 fluorescence intensity (a.u.).
As for “AATATCCCATGATTGACTAGCTAGATGAATCCATATGGGTCGGAGTCACCTAGTGCAG”, the binding signal is 36500 fluorescence intensity (a.u.).
In the case of “CCTAATAATTAATTAATGATGCACGAGGGATTATCCAACTCGGAGTCACCTAGTGCAG”, the binding signal is 53200 fluorescence intensity (a.u.).
For the sequence “TGTGATTTATATCGTGGAAGATGATGGCTTGGCGGTATAGCGGAGTCACCTAGTGCAG”, the binding signal is 36300 fluorescence intensity (a.u.).
Take “CGTTAATCGTTGTGATTGATGTCGGATATGTTTGCCACCACGGAGTCACCTAGTGCAG”: the binding signal is 58600 fluorescence intensity (a.u.).
Consider “AACCAATTTATATTGTCAGAAGAAAATGCATTATATAGGTCGGAGTCACCTAGTGCAG”, for which the binding signal was 6730 fluorescence intensity (a.u.).
Turning to “ATAACAGTGATTGATCTGTTAAATATCCGATACGGGTAGGCGGAGTCACCTAGTGCAG”, the binding signal was 65200 fluorescence intensity (a.u.).
On to “ATGATGATTGGTTGGTTACGGGCATGTTCAGATTGTAGCCCGGAGTCACCTAGTGCAG”, for which the binding signal was 54900 fluorescence intensity (a.u.).
In the case of “GTCCTACATATGCTAAATTGGCAATATGTAAAGATTTACTCGGAGTCACCTAGTGCAG”, the binding signal was 4980 fluorescence intensity (a.u.).
Turning to “CATATGATTAATTAAAATTTTATCATTTAGAACTTGAAAACGGAGTCACCTAGTGCAG”, the binding signal was 34800 fluorescence intensity (a.u.).
In the case of “TTGATTGCGAATGATTGGAGCTGGTTGCTGTTGCTAGATCCGGAGTCACCTAGTGCAG”, the binding signal was 57800 fluorescence intensity (a.u.).
Regarding “GAGAACTCTAATGAATTAGATTATATTCATGCTTGTTGATCGGAGTCACCTAGTGCAG”, the binding signal was 5820 fluorescence intensity (a.u.).
For “TGAAATTGGAATGATGTGAAGGAAAAGTTGGAAGTTTGTGCGGAGTCACCTAGTGCAG” the value was 20700 fluorescence intensity (a.u.); for “AGTTGACAGTTCCAATTAATCGTTCATGCGACCCAATTGACGGAGTCACCTAGTGCAG”, 21500 fluorescence intensity (a.u.).
The figure for “TTCCGATTATTATTTGTATTTATTAATTTAGGATTTCTCTCGGAGTCACCTAGTGCAG” is 8170 fluorescence intensity (a.u.).
The figure for “GATGATGTGACTGAAAAGTTGTATGTGTATGACATATTGACGGAGTCACCTAGTGCAG” is 11500 fluorescence intensity (a.u.); for “TAGATAAATTACCCTAAAATCCTGTAAAACTTCTGCATTTCGGAGTCACCTAGTGCAG” it is 3350 fluorescence intensity (a.u.).
For the sequence “ACATTCCAAAATTTGACCAAATTTGTTCACTCGTTGACTGCGGAGTCACCTAGTGCAG”, the binding signal was 3660 fluorescence intensity (a.u.).
The figure for “TACTCCTGTTGATAGGTATATTGATCTGAATCATCTGGTACGGAGTCACCTAGTGCAG” is 3790 fluorescence intensity (a.u.).
On to “TATTTTGGACCCATGATAGATTGATTTAGAACATGCGGAGCGGAGTCACCTAGTGCAG”, for which the binding signal is 11400 fluorescence intensity (a.u.).
Turning to “AATAACACAATTGTTGATAATTGTTGGATTACTTTGTGAGCGGAGTCACCTAGTGCAG”, the binding signal is 16000 fluorescence intensity (a.u.).
Take “ATCTATCTATCTATCTATCTATCTATCTATCTATCTATCTCGGAGTCACCTAGTGCAG”: the binding signal is 20600 fluorescence intensity (a.u.).
For “TGGTCCTTTACATTGCAATTAATTTGTTTGGAATTTATTACGGAGTCACCTAGTGCAG” the value was 8240 fluorescence intensity (a.u.).
Regarding “GATTAATTTACTAGACGAATCTTTTAAGCCTAATTACTCCCGGAGTCACCTAGTGCAG”, the binding signal was 36100 fluorescence intensity (a.u.).
Regarding “TCTTGCCAACTGATTGATCGATCCTGGAAGCTTGCTGCTGCGGAGTCACCTAGTGCAG”, the binding signal was 37900 fluorescence intensity (a.u.).
For “TTTCATGTAAATTAACACGAGCCTGAATCCTCCGTTGAAGCGGAGTCACCTAGTGCAG” the value was 3750 fluorescence intensity (a.u.); for “TAAGGTGCAGATTGATTTGCCATCCCAGAGCAGCAGCTTGCGGAGTCACCTAGTGCAG”, 29500 fluorescence intensity (a.u.); for “TTTGAGTGATTGACAGGAAACAAATCCACCACTATCTGTTCGGAGTCACCTAGTGCAG”, 62400 fluorescence intensity (a.u.).
The figure for “TGATAGATGGAAAATAAATTGGTAAAATTAGTAGATGGGACGGAGTCACCTAGTGCAG” is 39700 fluorescence intensity (a.u.); for “CAACTTGATTAGTAGTAGTACTAGTTTGATTTTGTCCTGGCGGAGTCACCTAGTGCAG” it is 54200 fluorescence intensity (a.u.).
